Active and inactive are the calls of the source.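 Rule for the calls, unless noted: active = normalized viability below 100% at a tested concentration; inactive = the rest.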

A short description of assay [1]: kinase inhibitors against Plasmodium liver-stage infection, cell-based, known kinase inhibitor set, luminescence, hepatoma host viability (AID 624392; call rule not given here;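 note: infected cells incubated roughly two days before readout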). Particulars: Plasmodium liver stage in hepatoma cells, luciferase luminescence, concentration not given here; liver cell % of control: measured here: host liver cell viability; parasite % of control: stronger effect = lower value.

The nature of assay [2]: modulators of glucocorticoid suppression of NF-kB, cell-based, luciferase, IL-1B stimulus, dexamethasone (AID 624486; call rule not given here;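 for percent of negative control (+Dex): 100% = mean signal of vehicle control wells on the plate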). Particulars: NF-kB luciferase reporter, IL-1B + dexamethasone, luminescence; percent of negative control (+Dex): actives lie on both sides, concentration not given here; z-score: measured here: IL-1B alone, no Dex.
Assay [3] is described as follows: kinase inhibitors altering Pseudomonas killing of worms, whole organism (AID 651566; call rule not given here;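 note: tested at 14 µM; sign flipped so higher z means a lower ratio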). To be noted: C. elegans killed by P. aeruginosa, survival ratio.
Assay [4] is described as follows: activators of macrophage pro-inflammatory response, cell-based, murine, luminescence (AID 652131; call rule not given here). To be noted: murine macrophage pro-inflammatory reporter, stronger effect = higher value.
The nature of assay [5]: survival rescue of mitochondrial mutant cells in low glucose, primary screen, MELAS cybrids, Rieske KO mouse fibroblasts, CellTiter-Glo (AID 1508586;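 active = mean z-score across replicates of 1.96 or higher in either the MELAS or the Rieske mutant cell line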;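 note: z relative to plate mean and SD of compound and empty wells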). In general terms: ATP-based viability assays read luminescence as a measure of living cells.
Assay [6] can be described thus: ovarian cancer cell viability with rucaparib, profiling panel, oncology-focused library, rucaparib conditional (AID 1508598). To be noted: patient-derived ovarian cancer cells, CellTiter-Glo viability, 144 h, stronger effect = lower value.
Where [7] appears, read: at 0.000305 µM, OCI-C5x cells, with rucaparib 10 µM, 100% = cells with rucaparib alone.
[8] abbreviates: at 0.000305 µM, OCI-C5x cells, without rucaparib.
[9] abbreviates: at 0.000305 µM, OCI-P5x cells, with rucaparib 20 µM, 100% = cells with rucaparib alone.
The mark [10] stands for this setting: at 0.000305 µM, OCI-P5x cells, without rucaparib.
Where [11] appears, read: at 0.00122 µM, OCI-C5x cells, with rucaparib 10 µM, 100% = cells with rucaparib alone.
[12] abbreviates: at 0.00122 µM, OCI-C5x cells, without rucaparib.
Where [13] appears, read: at 0.00122 µM, OCI-P5x cells, with rucaparib 20 µM, 100% = cells with rucaparib alone.
[14] abbreviates: at 0.00122 µM, OCI-P5x cells, without rucaparib.
The mark [15] stands for this setting: at 0.00488 µM, OCI-C5x cells, with rucaparib 10 µM, 100% = cells with rucaparib alone.
The mark [16] stands for this setting: at 0.00488 µM, OCI-C5x cells, without rucaparib.
Where [17] appears, read: at 0.00488 µM, OCI-P5x cells, with rucaparib 20 µM, 100% = cells with rucaparib alone.
Setting [18] is: at 0.00488 µM, OCI-P5x cells, without rucaparib.
Where [19] appears, read: at 0.0195 µM, OCI-C5x cells, with rucaparib 10 µM, 100% = cells with rucaparib alone.
The mark [20] stands for this setting: at 0.0195 µM, OCI-C5x cells, without rucaparib.
[21] abbreviates: at 0.0195 µM, OCI-P5x cells, with rucaparib 20 µM, 100% = cells with rucaparib alone.
[22] abbreviates: at 0.0195 µM, OCI-P5x cells, without rucaparib.
[23] abbreviates: at 0.0781 µM, OCI-C5x cells, with rucaparib 10 µM, 100% = cells with rucaparib alone.
The mark [24] stands for this setting: at 0.0781 µM, OCI-C5x cells, without rucaparib.
[25] abbreviates: at 0.0781 µM, OCI-P5x cells, with rucaparib 20 µM, 100% = cells with rucaparib alone.
Where [26] appears, read: at 0.0781 µM, OCI-P5x cells, without rucaparib.
Setting [27] is: at 0.313 µM, OCI-C5x cells, with rucaparib 10 µM, 100% = cells with rucaparib alone.
Where [28] appears, read: at 0.313 µM, OCI-C5x cells, without rucaparib.
[29] abbreviates: at 0.313 µM, OCI-P5x cells, with rucaparib 20 µM, 100% = cells with rucaparib alone.
Where [30] appears, read: at 0.313 µM, OCI-P5x cells, without rucaparib.
Where [31] appears, read: at 1.25 µM, OCI-C5x cells, with rucaparib 10 µM, 100% = cells with rucaparib alone.
The mark [32] stands for this setting: at 1.25 µM, OCI-C5x cells, without rucaparib.
The mark [33] stands for this setting: at 1.25 µM, OCI-P5x cells, with rucaparib 20 µM, 100% = cells with rucaparib alone.
Setting [34] is: at 1.25 µM, OCI-P5x cells, without rucaparib.
The mark [35] stands for this setting: at 5 µM, OCI-C5x cells, with rucaparib 10 µM, 100% = cells with rucaparib alone.
Where [36] appears, read: at 5 µM, OCI-C5x cells, without rucaparib.
Where [37] appears, read: at 5 µM, OCI-P5x cells, with rucaparib 20 µM, 100% = cells with rucaparib alone.
Where [38] appears, read: at 5 µM, OCI-P5x cells, without rucaparib.

`COc1cc2ncn(-c3cc(OCCc4ccccc4)c(C(N)=O)s3)c2cc1OC` returned a liver cell % of control in assay [1] of 140%. For the same compound, the parasite % of control in assay [1] was 71.4% (inactive). Also, the percent of negative control (+Dex) in assay [2] was 95% (inactive). In addition, the z-score is 0.89 in assay [2]; -0.32 (inactive) in assay [3]; 0.419 (inactive) in assay [4]; -0.0219 (inactive) in assay [5] (MELAS cybrid survival, CellTiter-Glo 48 h, stronger effect = higher value); -0.0569 in assay [5] (Rieske KO mouse fibroblast survival, CellTiter-Glo 72 h).

In the case of `Nc1ncn([C@@H]2O[C@H](CO)[C@@H](O)[C@@H]2O)c(=O)n1`, the viability in assay [6] (setting [7]) was 104% (inactive); in assay [6] (setting [8]), 128% (inactive); in assay [6] (setting [9]), 103% (inactive); in assay [6] (setting [10]) it was 125% (inactive); in assay [6] (setting [11]), 108% (inactive); in assay [6] (setting [12]), 132% (inactive). Also, the viability was 102% (inactive) in assay [6] (setting [13]); 123% (inactive) in assay [6] (setting [14]); 114% (inactive) in assay [6] (setting [15]); 122% (inactive) in assay [6] (setting [16]); 102% (inactive) in assay [6] (setting [17]); 116% (inactive) in assay [6] (setting [18]). For the same compound, the viability in assay [6] (setting [19]) was 114% (inactive); in assay [6] (setting [20]), 129% (inactive); in assay [6] (setting [21]) it was 110% (inactive); in assay [6] (setting [22]) it was 119% (inactive); in assay [6] (setting [23]), 117% (inactive); in assay [6] (setting [24]), 119% (inactive). Also, the viability was 110% (inactive) in assay [6] (setting [25]); 122% (inactive) in assay [6] (setting [26]); 112% (inactive) in assay [6] (setting [27]); 124% (inactive) in assay [6] (setting [28]); 114% (inactive) in assay [6] (setting [29]); 122% (inactive) in assay [6] (setting [30]). Also, the viability was 110% (inactive) in assay [6] (setting [31]); 123% (inactive) in assay [6] (setting [32]); 105% (inactive) in assay [6] (setting [33]); 111% (inactive) in assay [6] (setting [34]); 107% (inactive) in assay [6] (setting [35]); 109% (inactive) in assay [6] (setting [36]). In addition, the viability in assay [6] (setting [37]) was 97.7% (active); in assay [6] (setting [38]) it was 99.1% (active).

Consider `CC(=O)[C@]1(O)Cc2c(O)c3c(c(O)c2[C@H](O[C@H]2C[C@H](N)[C@H](O)[C@H](C)O2)C1)C(=O)c1ccccc1C3=O`, for which the viability in assay [6] (setting [7]) is 107% (inactive); in assay [6] (setting [8]), 103% (inactive); in assay [6] (setting [9]), 110% (inactive); in assay [6] (setting [10]), 115% (inactive); in assay [6] (setting [11]) it was 105% (inactive); in assay [6] (setting [12]) it was 107% (inactive). For the same compound, the viability in assay [6] (setting [13]) is 107% (inactive); in assay [6] (setting [14]), 112% (inactive); in assay [6] (setting [15]), 104% (inactive); in assay [6] (setting [16]) it was 73.9% (active); in assay [6] (setting [17]) it was 110% (inactive); in assay [6] (setting [18]), 96.9% (active). For the same compound, the viability in assay [6] (setting [19]) was 148% (inactive); in assay [6] (setting [20]), 112% (inactive); in assay [6] (setting [21]), 74% (active); in assay [6] (setting [22]), 36.9% (active); in assay [6] (setting [23]), 82.5% (active); in assay [6] (setting [24]) it was 7.56% (active). Besides, the viability in assay [6] (setting [25]) was 55.5% (active); in assay [6] (setting [26]) it was 12.2% (active); in assay [6] (setting [27]), 3.18% (active); in assay [6] (setting [28]) it was 1.75% (active); in assay [6] (setting [29]), 19% (active); in assay [6] (setting [30]), 7.09% (active). Besides, the viability in assay [6] (setting [31]) was 1.52% (active); in assay [6] (setting [32]), 1.48% (active); in assay [6] (setting [33]) it was 9.24% (active); in assay [6] (setting [34]), 4.04% (active); in assay [6] (setting [35]), 3.72% (active); in assay [6] (setting [36]) it was 3.03% (active). Also, the viability in assay [6] (setting [37]) was 4.45% (active); in assay [6] (setting [38]) it was 3.64% (active).

As a reminder, the viability is a read-out of living cells in per cent, often relative to untreated cells.

The values are drawn from PubChem BioAssay.
